Shown are actives, neighbours in structure and some others; about 17% of the full set was active somewhere.
DT40 TDP1 CPT – DT40-hTDP1 cell growth loss with CPT; chicken DT40 Tdp1-/-;hTDP1 cells + 20 nM CPT, ATP luminescence, 48 h; Potency, µM (titrated, usually from 46.2 µM), usual class: inhibitors; actives 12% (n = 420,000); AID 686979; further: nearly all actives have a fitted effect of over 55% in size
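Chicken DT40 Tdp1-/- cells complemented with human TDP1, 400 cells/well, exposed to compounds plus 20 nM camptothecin for at least 48 h at 37 C; viability read as ATP content by CellTiter-Glo luminescence.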
ClpP mod – qHTS Assay for Activators of ClpP | purified B. subtilis ClpP, FRET peptide cleavage, 20 min | Potency, µM (series often up to 57.5 µM) | actives 1.9% (n = 340,000); active means well fitted falling curve with a large enough effect; inconclusive means small, poorly fitted or top-dose-only effect; inactive means no such curve, though single readings can be large or run the other way; further: the source files actives as falling curves though it sought activators and does not explain the sign; nearly all actives have a fitted effect of over 65% in size
Target sequence (P80244 whole entry, looked up): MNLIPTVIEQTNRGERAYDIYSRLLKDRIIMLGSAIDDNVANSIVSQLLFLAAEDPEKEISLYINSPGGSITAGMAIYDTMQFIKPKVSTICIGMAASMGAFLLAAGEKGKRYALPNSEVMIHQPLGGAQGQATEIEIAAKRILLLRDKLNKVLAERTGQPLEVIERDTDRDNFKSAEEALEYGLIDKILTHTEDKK
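FRET quenching reversal measured ClpP activation: 10 microg/mL B. subtilis ClpP at pH 8 with the FRET-FV decapeptide, read at 430 nm after 320 nm excitation. The 20-min minus 0-min signal was scaled between DMSO/no-enzyme wells and ADEP (5.8 microM final).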
TDP1 block – TDP1 (human) enzyme inhibition. Q9NUW8. recombinant TDP1, AlphaScreen DNA substrate cleavage. Potency, µM (highest dose often 130 µM), actives largely listed as inhibitors. actives 0.28% (n = 350,000); further: nearly all actives have a fitted effect of over 40% in size
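Recombinant human Tdp1 (E. coli-expressed, 1 nM final) preincubated with compounds 15 min at room temperature, then 5'-biotin/3'-phosphotyrosine-FITC DNA substrate (15 nM final) added for 5 min. AlphaScreen beads (10 ug/ml final) added 10 min; cleavage lowers signal.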
DT40 TDP1 no CPT – qHTS for Inhibitors of human tyrosyl-DNA phosphodiesterase 1 (TDP1): qHTS in cells in absence of CPT; DT40 Tdp1-/- hTDP1 cells, no CPT, ATP luminescence, 48 h; Potency, µM (top dose mostly 46.2 µM), actives largely listed as inhibitors; actives 15% (n = 420,000); further: nearly all actives have a fitted effect of over 55% in size
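Camptothecin absent (DMSO only). Human TDP1-complemented DT40 knockout cells, 400 cells/well, 37 °C for minimum 48 hr; ATP measured via CellTiter-Glo, 30 min dark incubation, luminescence.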
A number is an active result; . = inactive; ? = inconclusive; / = no result shown; ! = not active in a repeat; [ ] = remark or other dose. Unless noted, the call rests on the fitted dose curve; in most records, active means well fitted curve in the direction sought with a large enough effect; inconclusive means small, poorly fitted or top-dose-only effect, or another doubt; inactive means no such curve, though single readings can be large; an effect the other way counts as inactive or inconclusive.

SMILES | DT40 TDP1 CPT | ClpP mod | TDP1 block | DT40 TDP1 no CPT
O=C(CCN1C(=O)/C(=C/c2ccccc2Cl)SC1=S)Nc1cccnc1 | ? | . | . | ?
Nc1ccccc1OC1=NS(=O)(=O)c2ccccc21 | / | / | . | /
COC(=O)c1ccc(-c2ncc[nH]2)cc1 | . | . | . | .
CC(C)c1ccc(-c2nnc3n(CCc4ccccc4)c(=O)c4ccccc4n23)cc1 | ? | . | . | 18.4µM
Cc1nc2ncc(Br)cc2[nH]1 | . | . | . | .
O=C(Cc1ccccc1)NCC(=O)N1CCC1 | . | / | . | .
COc1ccc(S(=O)(=O)N2CCOCC2)cc1NC(=O)CC(C)c1ccccc1 (configuration not stated) | . | . | . | 21µM
O=C(CSc1nc2ccccc2c(=O)n1-c1ccccc1)N1CCCc2ccccc21 | . | . | . | ?
O=c1[nH]c(C2CCN(S(=O)(=O)/C=C/c3ccccc3)CC2)nc2c1nnn2Cc1ccc(F)cc1 | 20.6µM | / | / | 18.4µM
O=C(NC[C@H](O)c1ccccc1)c1ccccc1 | .[9.04 µM] | / | . | .[9.04 µM]
Cn1cnnc1Sc1ccc(C(=O)OCC(=O)Nc2ccccc2)cc1[N+](=O)[O-] | . | . | . | .
O=S(=O)(c1cccc(NC(=S)Nc2ccc(Br)cc2Cl)c1)N1CCOCC1 | 16µM | . | . | 29µM
COc1ccc(S(=O)(=O)N2CCN(Cc3ccccc3)CC2)cc1 | . | . | . | ?
CCOC(=O)C1C(=O)C=C(c2ccc(C)cc2)CC1c1ccc([N+](=O)[O-])cc1 (configuration not stated) | ? | . | . | 13µM
O=C(CCCN1C(=O)/C(=C/c2ccccc2Cl)SC1=S)Nc1cccnc1 | 4.6µM | . | . | 16µM
c1ccc(-c2cc3c(ccc4nonc43)nn2)cc1 | ? | . | . | ?
CCOC(=O)c1c(C)oc2c1c(C=NCc1ccccn1)c(O)c1ccccc12 | 0.92µM | . | . | 1.2µM
CN(C)c1oc(/C=C/c2cccs2)nc1S(=O)(=O)c1ccccc1 | . | / | . | .
COc1ccc(-c2cc(C(F)F)n3ncc(C(=O)NCC4CCCO4)c3n2)cc1 (configuration not stated) | ? | 22µM | . | ?
COc1ccc(S(=O)(=O)Nc2cccc(-c3ccc(N4CCOCC4)nn3)c2)cc1F | ? | . | . | ?
O=C(NC12CC3CC(CC(C3)C1)C2)c1ccccc1 | . | / | . | .
CCc1ccc2[nH]c(=O)c(CN(Cc3ccccc3)Cc3nnnn3Cc3ccccc3)cc2c1 | ? | 25µM | . | ?
Cc1cccc(NC(=O)c2c(NC(=O)c3ccco3)sc3c2CCC(C)C3)c1 (configuration not stated) | ? | . | .[2.28 µM] | ?
O=C(NC(=O)c1ccccc1F)Nc1nc(-c2cccs2)cc(C(F)(F)F)n1 | 23µM | . | . | ?
O=C(Cn1ncc2c3ccccc3n(Cc3ccccc3)c2c1=O)NCCCN1CCCC1=O | ? | . | . | .
SMILES | DT40 TDP1 CPT | ClpP mod | TDP1 block | DT40 TDP1 no CPT
Cc1ccc2c(/C=C/c3ccc(N(C)C)cc3)ccnc2c1 | 11µM | . | / | ?
COc1ccc(Cl)cc1N(C)C(=O)CCc1nc(-c2ccc(C)cc2)no1 | 18.4µM | . | . | 23.1µM
CCOc1ccc(C(=O)OC(C)C(=O)N2CCN(Cc3ccccc3)CC2)cc1 (configuration not stated) | 16.4µM | . | . | 18.4µM
CCn1c(C)c(C)c2cc(C(=O)NC3CCCCCC3)ccc21 | 16.4µM | . | . | 20.6µM
Cc1cc(-c2n[nH]c(=S)n2/N=C/C(Cl)=C/c2ccccc2)n[nH]1 | 14.6µM | ? | . | 13µM
Cc1cc(=O)n(Cc2cccc(F)c2)c2c1c(C)nn2-c1cccc(F)c1 | . | . | . | .
NC1=NC2CS(=O)(=O)CC2S1 (configuration not stated) | . | . | . | .
O=C1c2oc3ccc(F)cc3c(=O)c2C(c2ccc(F)cc2)N1CCCN1CCOCC1 (configuration not stated) | . | . | / | .
CCOc1ccccc1NC(=O)c1cnn2c(C(F)F)cc(-c3ccccc3)nc12 | 15µM | . | . | 23µM
Cc1cc(C)cc(OCC(=O)O/N=C(\N)c2cccnc2)c1 | . | / | / | .
O=[N+]([O-])c1cc(Cl)ccc1N1CCN(c2cccc(C(F)(F)F)c2)CC1 | ? | ? | . | 9.2µM
O=C(N=Nc1c(O)[nH]c2ccccc12)Nc1ccccc1 | 18µM | . | / | ?
Cc1ccc(NC(=O)CC(NC(=O)c2ccccc2Cl)c2ccccc2)nc1 (configuration not stated) | . | . | . | .
CC(C)c1ccc(NC(=O)N2CCc3ccccc3C2)cc1 | ? | / | . | ?
C=C(C)Cn1c(=O)c2c(nc3n2CCCN3CCc2ccccc2)n(C)c1=O | ? | . | . | 13µM
CC(=O)c1ccc(Oc2ncnc(N)c2[N+](=O)[O-])cc1 | 23µM | / | / | ?
O=C(Nc1ccc(S(=O)(=O)N2CCCCC2c2cccnc2)cc1)c1ccccc1F (configuration not stated) | ? | . | . | ?
CC1(C)Cc2ccccc2-c2nnc(SCC(=O)N3CCc4ccccc43)n21 | ? | . | . | ?
O=C(NC(NC(=O)c1ccccc1)c1cccc([N+](=O)[O-])c1)c1ccccc1 | . | . | . | .
O=C(NCc1ccc(F)cc1F)[C@@H]1CCCN1C(=O)[C@@H]1CCCN1C(=O)c1cccs1 | ? | . | / | .
COc1ccccc1C(=O)NNC(=S)NC(=O)c1cc(OC)c(OC)c(OC)c1 | 18µM | . | . | 6.5µM
C/C(=N\NC(=O)c1c(Cl)c(C)nn1C)c1ccc(NC(=O)c2ccncc2)cc1 | ? | . | . | 18.4µM
Cc1cc(Br)c2nc3c(c(C(=O)O)c2c1)CCCCC3 | . | . | . | .
CC(=O)NC(CSC(CC(=O)c1ccco1)c1ccc(C)cc1)C(=O)O (configuration not stated) | ? | . | . | 16.4µM
Cc1c(Cl)cccc1N=c1c([N+](=O)[O-])nn(-c2ccccc2)n1O | . | . | . | .
OC(c1ccc(F)cc1)c1nc(-c2ccncc2)cs1 (configuration not stated) | 7.31µM | . | / | 7.31µM
COCCn1cc(C(=O)N2CCN(C)CC2)c2c3ccccc3n(C)c2c1=O | . | 11µM | . | ?
N[C@@H](C(=O)N[C@@H]1C(=O)N2C(C(=O)O)=C(Cl)CC[C@H]12)c1ccccc1 | . | / | / | .
Cc1cc(C)c(-c2cc([C@H](C)O/N=C3/[C@H]4OC4[C@@H](O)[C@H]4[C@H]3CCn3c(=O)n(-c5ccccc5)c(=O)n34)on2)c(C)c1 (some centres not stated) | / | / | .[21 µM] | /

Screening results (PubChem BioAssay)
